According to PubChem BioAssay AID720519 (National Center for Advancing Translational Sciences (NCATS), 2013):
Records with an inconclusive call do not appear. Calls of active or inactive are those of the source. Calls come from the whole dose curve; as a rule, active = well fitted activation curve with a large enough effect; inconclusive = small, poorly fitted or top-dose-only effect; inactive = flat fitted curve, though single readings scatter. Square brackets hold non-standard residues; d marks the D form. Peptide text beside a SMILES is read from it. ξ: configuration not given here. ξLac(3-iPr) = CC(C)CC(O)C(=O)O; NMeV = CN[CH](C(=O)O)C(C)C; NMeA = CN[CH](C)C(=O)O; βAla = NCCC(=O)O

Assay: qHTS for Inhibitors of Cell Surface uPA Generation: Confirmatory Assay for Cherry-picked Compounds; for inhibition: 0% is about no effect
Conditions: cell surface uPA activity generation, qHTS confirmation; series mostly up to 115 µM; inhibition: at the top concentration
Text: The overall objective of this project is to perform a quantitative high throughput screen (qHTS) to identify novel compounds that inhibit the generation of cell surface urokinase activity. The urokinase plasminogen activator (uPA) is one of the two primary endogenous systems that mediate plasminogen activation into plasmin. Members of this system, including uPA and its receptor (uPAR), are overexpressed in several malignant tumors. This system plays a major role in adhesion, migration, invasion and metastasis of cancer cells. Small molecule inhibitors of the uPA system will serve as probes to understand the molecular mechanisms of the uPA cascade and better understanding the micro-environmental circumstances that facilitate the activation of plasminogen by uPA, and finally may provide novel candidate agents for anticancer drug therapy.
[…] […] Upon inhibition of the uPA activation cascade, the subsequent cell surface uPA activity-dependent translocation of LF into the cytoplasm is inhibited. ATP-Lite is used to measure intracellular ATP concentrations (measure cell viability) which remain increased if LF entry into the cytoplasm is inhibited. This validation assay was performed using a small set of cherry picked compounds. Activation of cell viability (increase in luminescence signal) due to inhibition of the cell surface uPA generation is the desired outcome of this assay.
NIH Chemical Genomics Center [NCGC]
NIH Molecular Libraries Probe Centers Network [MLPCN]
Assay Submitter (PI): Thomas Bugge, National Institute of Dental and Craniofacial Research, NIH
Cultured RAW 264.7 were dispensed into 1536-well clear bottom, white walled tissue culture plates at a density of 4000 cells/well and were incubated overnight (12-16 h) at 37 C in a 5% CO2 incubator. Serially diluted compounds (1:5 dilution) in 23 nl DMSO were added to cells (0.0024 uM to 3.83 uM final concentration). […] Compound and reagent-treated plates were incubated for 24 h at 37 C in a 5% CO2 incubator. Three microliter of PerkinElmer ATPlite was then added to each well and luminescence was detected using the PerkinElmer ViewLux plate reader for a 5 sec exposure.
Potency is the fitted concentration of half-maximal effect.

Question: Which “inhibition” value does the source give for `COc1ccccc1NC(=O)N1C[C@@H]2C[C@@H](C1)c1cccc(=O)n1C2` here?
Answer: 0.817% (inactive)

Question: With `O=c1[nH]c(=O)n(-c2ccc(Cl)cc2)c(O)c1C=Nc1ccc(S(=O)(=O)Nc2nccs2)cc1` as the compound, how does the “inhibition” value read?
Answer: -1.14% (inactive)

Question: For `CCC(C)C1NC(=O)C2CCCN2C(=O)C(CC(C)C)OC(=O)CCNC(=O)C(C)N(C)C(=O)C(C(C)C)N(C)C1=O` (stereo unspecified) (cyclo([ξLac(3-iPr)]PI[NMeV][NMeA][βAla]); configuration not given here), which Potency is on record?
Answer: 3.69 µM (active)

Question: With `COc1ccc(-c2nn(CCC#N)cc2C(=O)Nc2cccc([N+](=O)[O-])c2)cc1OC` as the compound, how does the “inhibition” value read?
Answer: -1.4% (inactive)

Question: For `CCOC(=O)c1ccc(N=Cc2c(O)n(-c3ccc(OC)cc3)c(=S)[nH]c2=O)cc1`, which “inhibition” value is on record?
Answer: 0.888% (inactive)

Question: With `CCOc1ccc(CN2CCN(C(=O)Cc3ccccc3)CC2)cc1` as the compound, how does the “inhibition” value read?
Answer: -2.65% (inactive)

Question: Which “inhibition” value does the source give for `COc1ccccc1N1CCN(Cc2ccc(SC)cc2)CC1` here?
Answer: -3.27% (inactive)

Question: Which “inhibition” value does the source give for `Cc1cc(C(=O)NP(=O)(N2CCOCC2)N2CCOCC2)c(C)n1C1CC1` here?
Answer: 1.26% (inactive)

Question: For `C[N+](C)(C)CCOC(=O)CBr`, which “inhibition” value is on record?
Answer: -2.83% (inactive)

Question: With `Cc1ccccc1O` as the compound, how does the “inhibition” value read?
Answer: -0.088% (inactive)

Question: With `COc1ccc(-c2nn(CCC#N)cc2C(=O)Nc2ccccc2)cc1OC` as the compound, how does the “inhibition” value read?
Answer: -1.47% (inactive)

Question: For `COC(=O)C1=C(c2cccc(OC)c2OC)C[C@@H]2CC[C@H]1N2C(=O)NC1CC1`, which “inhibition” value is on record?
Answer: -0.831% (inactive)

Question: For `O=P1(NCCCl)OCCCN1CCCl` (stereo unspecified), which “inhibition” value is on record?
Answer: -0.345% (inactive)

Question: Which “inhibition” value does the source give for `CCCCCn1c(=O)c(C(=O)Nc2ccccn2)c(O)c2ccccc21` here?
Answer: -3.37% (inactive)

Question: For `Cc1ncc(CN2CCCC(C(=O)c3cccc(OC(C)C)c3)C2)s1` (stereo unspecified), which “inhibition” value is on record?
Answer: -2.04% (inactive)

Question: For `Cc1ccc(-n2c(O)c(C=NCCN3CCNCC3)c(=O)[nH]c2=S)cc1`, which “inhibition” value is on record?
Answer: 9.38% (inactive)

Question: With `O=c1[nH]c(=O)n(CCc2ccccc2)c(O)c1C=NC1CC1` as the compound, how does the “inhibition” value read?
Answer: -1.12% (inactive)

Question: With `c1cncc(C2CCCCN2)c1` (stereo unspecified) as the compound, how does the “inhibition” value read?
Answer: 0.0289% (inactive)

Question: With `O=C(c1ccc(F)c([N+](=O)[O-])c1)N1CC2CC(C1)c1cccc(=O)n1C2` (stereo unspecified) as the compound, how does the “inhibition” value read?
Answer: -0.87% (inactive)

Question: With `FC(F)(F)Oc1ccc(NC2=NCCCS2)cc1` as the compound, how does the “inhibition” value read?
Answer: -1.26% (inactive)

Question: Which “inhibition” value does the source give for `COCC(=O)N1Cc2ccccc2-n2nncc2C1` here?
Answer: 1.13% (inactive)
